From the supplement of paper PMC8728848
Many of the other results were omitted from the sample, so the strongest signals are more common in it than they were.

Assays:
Assay in all cases: glycan array binding signal (z-score within array); higher = stronger binding
Conditions in all cases: glycan notation: IUPAC condensed, linker removed
Fuc(a1-2)Gal(b1-4)Glc6S = biological target: Fuc(a1-2)Gal(b1-4)Glc6S
In short: (§1)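 Arrays were curated from the Consortium for Functional Glycomics database, 3228 in total, and kept only where the protein sequence was available. Binding is expressed as a within-array Z-score. This score was averaged across arrays of the same protein sequence at different concentrations or buffers and across linkers, and negative values can be read as non-binding.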

[1] = biological target: Fuc(a1-2)Gal(b1-4)GlcNAc(b1-3)Gal(b1-4)GlcNAc
In short: as §1

[2] = biological target: Fuc(a1-2)Gal(b1-4)GlcNAc(b1-3)Gal(b1-4)GlcNAc(b1-2)Man(a1-3)[Fuc(a1-2)Gal(b1-4)GlcNAc(b1-3)Gal(b1-4)GlcNAc(b1-2)Man(a1-6)]Man(b1-4)GlcNAc(b1-4)GlcNAc
In short: as §1

[3] = biological target: Fuc(a1-2)Gal(b1-4)GlcNAc(b1-3)Gal(b1-4)GlcNAc(b1-3)Gal(b1-4)GlcNAc
In short: as §1

[4] = biological target: Fuc(a1-2)Gal(b1-4)GlcNAc(b1-3)GalNAc
In short: as §1

[5] = biological target: Fuc(a1-2)Gal(b1-4)GlcNAc(b1-6)GalNAc
In short: as §1

[6] = biological target: Fuc(a1-2)Gal(b1-4)[Fuc(a1-3)]GlcNAc(b1-2)Man(a1-3)[Fuc(a1-2)Gal(b1-4)[Fuc(a1-3)]GlcNAc(b1-2)Man(a1-6)]Man(b1-4)GlcNAc(b1-4)[Fuc(a1-6)]GlcNAc
In short: as §1

[7] = biological target: Fuc(a1-2)Gal(b1-4)[Fuc(a1-3)]GlcNAc(b1-2)[Fuc(a1-2)Gal(b1-4)[Fuc(a1-3)]GlcNAc(b1-4)]Man(a1-3)[Fuc(a1-2)Gal(b1-4)[Fuc(a1-3)]GlcNAc(b1-2)Man(a1-6)]Man(b1-4)GlcNAc(b1-4)GlcNAc
In short: as §1

[8] = biological target: Fuc(a1-2)Gal(b1-4)[Fuc(a1-3)]GlcNAc(b1-3)Gal(b1-4)[Fuc(a1-3)]GlcNAc
In short: as §1

[9] = biological target: Fuc(a1-2)Gal(b1-4)[Fuc(a1-3)]GlcNAc(b1-3)Gal(b1-4)[Fuc(a1-3)]GlcNAc(b1-3)Gal(b1-4)[Fuc(a1-3)]GlcNAc
In short: as §1

[10] = biological target: Fuc(a1-2)[Gal(a1-3)]Gal(b1-3)GalNAc(b1-3)Gal(a1-4)Gal(b1-4)Glc
In short: as §1

[11] = biological target: Fuc(a1-2)[Gal(a1-3)]Gal(b1-3)GlcNAc(b1-2)Man(a1-3)[Fuc(a1-2)[Gal(a1-3)]Gal(b1-3)GlcNAc(b1-2)Man(a1-6)]Man(b1-4)GlcNAc(b1-4)[Fuc(a1-6)]GlcNAc
In short: as §1

[12] = biological target: Fuc(a1-2)[Gal(a1-3)]Gal(b1-4)[Fuc(a1-3)]GlcNAc(b1-3)GalNAc
In short: as §1

[13] = biological target: Fuc(a1-2)[GalNAc(a1-3)]Gal(b1-4)GlcNAc(b1-3)Gal(b1-4)GlcNAc(b1-3)Gal(b1-4)GlcNAc
In short: as §1

[14] = biological target: Fuc(a1-2)[GalNAc(a1-4)]Gal(b1-4)GlcNAc
In short: as §1

[15] = biological target: Fuc(a1-3)[Gal(b1-4)]GlcNAc(b1-3)Gal(b1-4)[Fuc(a1-3)]GlcNAc(b1-3)Gal(b1-4)[Fuc(a1-3)]GlcNAc
In short: as §1

Gal(b1-3)GalNAc = biological target: Gal(b1-3)GalNAc
In short: as §1

[16] = biological target: Gal(b1-3)GlcNAc(a1-3)Gal(b1-4)GlcNAc
In short: as §1

[17] = biological target: Gal(b1-3)GlcNAc(b1-3)Gal(b1-4)[Fuc(a1-3)]GlcNAc
In short: as §1

[18] = biological target: Gal(b1-3)GlcNAc(b1-3)GalNAc
In short: as §1

[19] = biological target: Gal(b1-3)GlcNAc(b1-6)[Gal(b1-3)]GalNAc
In short: as §1

[20] = biological target: Gal(b1-3)[Fuc(a1-4)]GlcNAc(b1-3)Gal(b1-3)[Fuc(a1-4)]GlcNAc
In short: as §1

[21] = biological target: Gal(b1-3)[Fuc(a1-4)]GlcNAc(b1-3)Gal(b1-4)[Fuc(a1-3)]GlcNAc
In short: as §1

[22] = biological target: Gal(b1-3)[Neu5Ac(a2-6)]GalNAc
In short: as §1

[23] = biological target: Gal(b1-4)GalNAc(b1-3)[Fuc(a1-2)]Gal(b1-4)GlcNAc
In short: as §1

Gal(b1-4)Glc = biological target: Gal(b1-4)Glc
In short: as §1

Gal(b1-4)GlcNAc(b1-2)Man = biological target: Gal(b1-4)GlcNAc(b1-2)Man
In short: as §1

[24] = biological target: Gal(b1-4)GlcNAc(b1-3)Gal(b1-4)GlcNAc(b1-3)[Gal(b1-4)GlcNAc(b1-3)Gal(b1-4)GlcNAc(b1-6)]GalNAc
In short: as §1

[25] = biological target: Gal(b1-4)GlcNAc(b1-3)Gal(b1-4)[Fuc(a1-3)]GlcNAc(b1-3)Gal(b1-4)[Fuc(a1-3)]GlcNAc
In short: as §1

Gal4S(b1-4)GlcNAc = biological target: Gal4S(b1-4)GlcNAc
In short: as §1

Gal6S(b1-4)GlcNAc = biological target: Gal6S(b1-4)GlcNAc
In short: as §1

GalNAc(b1-3)Gal = biological target: GalNAc(b1-3)Gal
In short: as §1

GalNAc3S(b1-4)GlcNAc3S = biological target: GalNAc3S(b1-4)GlcNAc3S
In short: as §1

[26] = biological target: GlcNAc(a1-4)Gal(b1-4)GlcNAc(b1-3)Gal(b1-4)Glc
In short: as §1

[27] = biological target: GlcNAc(b1-3)Gal(b1-4)GlcNAc(b1-3)Gal(b1-4)GlcNAc
In short: as §1

[28] = biological target: GlcNAc(b1-3)Gal(b1-4)GlcNAc(b1-3)Gal(b1-4)GlcNAc(b1-3)Gal(b1-4)GlcNAc(b1-2)Man(a1-3)[GlcNAc(b1-3)Gal(b1-4)GlcNAc(b1-3)Gal(b1-4)GlcNAc(b1-3)Gal(b1-4)GlcNAc(b1-2)Man(a1-6)]Man(b1-4)GlcNAc(b1-4)GlcNAc
In short: as §1

[29] = biological target: GlcNAc(b1-3)Gal(b1-4)GlcNAc(b1-3)Gal(b1-4)GlcNAc(b1-3)Gal(b1-4)GlcNAc(b1-3)Gal(b1-4)GlcNAc(b1-2)Man(a1-3)[GlcNAc(b1-3)Gal(b1-4)GlcNAc(b1-3)Gal(b1-4)GlcNAc(b1-3)Gal(b1-4)GlcNAc(b1-3)Gal(b1-4)GlcNAc(b1-2)Man(a1-6)]Man(b1-4)GlcNAc(b1-4)[Fuc(a1-6)]GlcNAc
In short: as §1

[30] = biological target: GlcNAc(b1-3)[GlcNAc(b1-6)]Gal(b1-4)GlcNAc
In short: as §1

GlcNAc(b1-4)GlcNAc = biological target: GlcNAc(b1-4)GlcNAc
In short: as §1

[31] = biological target: GlcNAc(b1-4)GlcNAc(b1-4)GlcNAc
In short: as §1

GlcNAc(b1-6)GalNAc = biological target: GlcNAc(b1-6)GalNAc
In short: as §1

Kdn(a2-3)Gal(b1-3)GlcNAc = biological target: Kdn(a2-3)Gal(b1-3)GlcNAc
In short: as §1

[32] = biological target: Man(a1-2)Man(a1-3)[Man(a1-2)Man(a1-6)]Man(a1-6)[Man(a1-2)Man(a1-2)Man(a1-3)]Man
In short: as §1

[33] = biological target: Man(a1-3)[Man(a1-6)]Man(a1-6)[Man(a1-2)Man(a1-3)]Man(b1-4)GlcNAc(b1-4)GlcNAc
In short: as §1

[34] = biological target: Neu5Ac(a2-3)Gal(b1-3)[Fuc(a1-4)]GlcNAc
In short: as §1

[35] = biological target: Neu5Ac(a2-3)Gal(b1-4)GlcNAc(b1-3)Gal(b1-3)GlcNAc
In short: as §1

[36] = biological target: Neu5Ac(a2-3)Gal(b1-4)GlcNAc(b1-3)GalNAc
In short: as §1

[37] = biological target: Neu5Ac(a2-3)Gal(b1-4)GlcNAc(b1-6)[Gal(b1-3)]GalNAc
In short: as §1

[38] = biological target: Neu5Ac9Ac(a2-6)Gal(b1-4)GlcNAc
In short: as §1

[39] = biological target: Neu5Gc(a2-3)Gal(b1-3)[Fuc(a1-4)]GlcNAc
In short: as §1

Neu5Gc(a2-6)GalNAc = biological target: Neu5Gc(a2-6)GalNAc
In short: as §1

[40] = biological target: Neu5Gc(a2-8)Neu5Gc(a2-6)Gal(b1-4)GlcNAc
In short: as §1

B1: LecB PA7 (Pseudomonas aeruginosa) (protein)
chain: MATQGVFTLPANTRFGVTAFANSSATQTVKVLVNNETAATFTGQSTNNAVIGSQVLNSGGGGKVQIQVSVNGRSSDLVSAQVILANELNVALVGSEDSTDNDYNDAVVVINWPLG
Fuc(a1-2)Gal(b1-4)Glc6S
  glycan array binding signal (z-score): 1.89
[1]
  glycan array binding signal (z-score): 3.5
[2]
  glycan array binding signal (z-score): 10.1
[3]
  glycan array binding signal (z-score): 3.71
[4]
  glycan array binding signal (z-score): 0.923
[5]
  glycan array binding signal (z-score): 0.819
[6]
  glycan array binding signal (z-score): 5.18
[7]
  glycan array binding signal (z-score): -0.08
[8]
  glycan array binding signal (z-score): 4.93
[9]
  glycan array binding signal (z-score): 4.08
[10]
  glycan array binding signal (z-score): -0.43
[11]
  glycan array binding signal (z-score): 0.145
[12]
  glycan array binding signal (z-score): 0.197
[13]
  glycan array binding signal (z-score): -0.381
[14]
  glycan array binding signal (z-score): 1.57
[15]
  glycan array binding signal (z-score): 3.54
Gal(b1-3)GalNAc
  glycan array binding signal (z-score): -0.403
[16]
  glycan array binding signal (z-score): -0.51
[17]
  glycan array binding signal (z-score): 1.8
[18]
  glycan array binding signal (z-score): -0.499
[19]
  glycan array binding signal (z-score): -0.412
[20]
  glycan array binding signal (z-score): 3.31
[21]
  glycan array binding signal (z-score): 3.44
[22]
  glycan array binding signal (z-score): -0.511
[23]
  glycan array binding signal (z-score): -0.478
Gal(b1-4)Glc
  glycan array binding signal (z-score): -0.502
Gal(b1-4)GlcNAc(b1-2)Man
  glycan array binding signal (z-score): -0.495
[24]
  glycan array binding signal (z-score): -0.495
[25]
  glycan array binding signal (z-score): 2.05
Gal4S(b1-4)GlcNAc
  glycan array binding signal (z-score): -0.478
Gal6S(b1-4)GlcNAc
  glycan array binding signal (z-score): -0.501
GalNAc(b1-3)Gal
  glycan array binding signal (z-score): -0.493
GalNAc3S(b1-4)GlcNAc3S
  glycan array binding signal (z-score): -0.517
[26]
  glycan array binding signal (z-score): -0.505
[27]
  glycan array binding signal (z-score): -0.503
[28]
  glycan array binding signal (z-score): -0.467
[29]
  glycan array binding signal (z-score): 0.402
[30]
  glycan array binding signal (z-score): -0.516
GlcNAc(b1-4)GlcNAc
  glycan array binding signal (z-score): -0.486
[31]
  glycan array binding signal (z-score): -0.497
GlcNAc(b1-6)GalNAc
  glycan array binding signal (z-score): -0.504
Kdn(a2-3)Gal(b1-3)GlcNAc
  glycan array binding signal (z-score): -0.511
[32]
  glycan array binding signal (z-score): 3.2
[33]
  glycan array binding signal (z-score): 2.3
[34]
  glycan array binding signal (z-score): 3.31
[35]
  glycan array binding signal (z-score): -0.505
[36]
  glycan array binding signal (z-score): -0.466
[37]
  glycan array binding signal (z-score): -0.087
[38]
  glycan array binding signal (z-score): -0.502
[39]
  glycan array binding signal (z-score): 2.03
Neu5Gc(a2-6)GalNAc
  glycan array binding signal (z-score): -0.508
[40]
  glycan array binding signal (z-score): -0.507
